Here are results for 89 compounds from PubChem BioAssay AID652025 (National Center for Advancing Translational Sciences (NCATS), 2013).

Several values for one entry are separate records, joined by “and”; a condition that tells them apart may be missing. Equal entries are not always repeated. About 240 (0.067%) of roughly 360,000 compounds were called active. Many of the other results were omitted from the sample, so actives are more common in it than they were. A number with no mark means an inactive call. Cut-off read from the data, not from the text of the source: active = activation above about 50%; inconclusive = mostly about 30% to 49%; inactive = weaker than that.

This assay can be described thus: qHTS of IL-2 Activators. Note: 0% is about no effect. As to conditions: IL-2 activation reporter assay, cell-based qHTS; active compounds read high; in transgenic mouse T cells; stimulated with anti-CD3/CD4/CD28 beads. From the text:
The adaptive immune response against any infectious agent begins with the activation of an antigen specific T cell. This relatively rare and inert ("naive") T cell undergoes a massive proliferative expansion and differentiation process to generate sufficient number of potent pathogen-specific effector T cells. The effector T cells fight the infection by making cytokines and helping other cells to become fully armed as well. If any naive T cell has antigen receptors (TCRs) that can be activated by self peptides, then a variety of regulatory mechanisms kick in to prevent this cell from performing to its full potential. These processes collectively constitute the phenomenon of immunological tolerance and their failure leads to autoimmunity. One arm of tolerance involves generation of biochemical negative feedback downstream of the TCR (tuning). This is especially relevant to self antigens present in the body over long periods of time (chronic), which form the bulk of our proteome. The negative feedback serves to tune the TCR signaling, such that the ambient antigenic stimulation is nullified intracellularly. Unfortunately, this critical machinery serves as a target for chronic viral, bacterial and parasitic infections (as well as tumors), which can evade a robust immune response, simply by allowing T cells to tune down their signaling to pathogen or malignancy derived antigens. As such, disrupting the tuning in such cases would allow the tolerant T cell to function again and deliver a robust effector response.
If a therapeutic can restore responsiveness to the tuned down T cell, even for a short time, they could combat the pathogen without any additional immunization. To that end, we have developed a sensitive HTS T cell based assay based on IL-2. This assay will be screened against the Molecular Libraries Small Molecule Repository (MLSMR) to find small molecules that could elicit this response.
NIH Chemical Genomics Center [NCGC]
NIH Molecular Libraries Probe Centers Network [MLPCN]
Assay Submitter (PI): Ron Schwartz, NIAID
4 microL (750 cells/well) of unstimulated transgenic mouse T cells (columns 1-3,5-48) are dispensed into Aurora LoBase, black clear-bottom 1536-well assay plates; column 4 receives an identical concentration of transgenic memory T cells as a non-tolerant control. Compounds are then transferred via Kalypsys pin tool equipped with 1536-pin array (10 nL slotted pins, V&P Scientific, San Diego, CA). Following addition of compound and a 60 minute incubation, 1 microL of bead stimulation solution ((0.04 micron Fluospheres (Life technologies, CA) coated with 10ug/ml each anti-CD3 and anti-CD4 (clones 2C11 and GK1.5, BD Biosciences, CA) and mixed with 1ug/ml anti-CD28 (clone PV-1, BD biosciences, CA)). columns 2-48) is added to stimulate the IL-2 response pathway; media is instead added to column 1 as an unstimulated control, while PMA/ionomycin (Sigma Aldrich, MO) is added to column 3 as a control for IL-2 tolerance bypass. The plates are then incubated at 37 degrees C for 18 hours. EGFP and DsRed signal are then detected using an Acumen eX3 Explorer fluorescent plate cytometer. All cells are dispensed in cell media containing EHAA (Quality Biologicals, MD), RPMI (Quality Biologicals, MD), Glutamine (Life Technologies, CA), Penicillin/Streptomycin (Quality Biologicals, MD), 2-ME (Sigma Aldrich, MO) and 10% FBS (Gemini Bioproducts, CA) .
Turning to `Cn1cnc(S(=O)(=O)Nc2ccc3c(c2)OCCO3)c1`, the activation is 0.511%.
As for `COc1cccc(C(=O)Nc2c3c(nn2-c2cccc(C)c2C)CS(=O)(=O)C3)c1OC`, the activation is -0.743%.
Regarding `Cn1c2ccc(F)cc2c2nnc(NN)nc21`, the activation was 0.485%.
`CCOC(=O)N1CCN(C(c2ccnc3ccccc23)c2nnnn2-c2c(C)cccc2C)CC1` (centres undefined): the activation was -1.14%.
For `O=C1Cc2ccccc2Sc2ccc(Cl)cc21`, the activation is -0.448%.
With `Cc1cc(Br)ccc1SCC(=O)OCC(=O)NCc1ccc2c(c1)OCO2`, the activation is -3.89%.
Take `CCOC(=O)N1CCC(N2Cc3cccc(C(=O)Nc4ccc(S(=O)(=O)N(CC)CC)cc4)c3C2=O)CC1`: the activation was -2.11%.
Regarding `CCOC(=O)N1CCN(C(=O)c2ccccc2SCC(=O)NCC2CCCCC2)CC1`, the activation is -1.16%.
Then `CC1(C)O[C@@H]2[C@H](O1)[C@@H](COS(=O)(=O)O)O[C@H]2n1cnc2c(=O)[nH]cnc21`, with -0.104%; and `Cc1ccccc1OC(=O)Cn1c(C(F)(F)F)nc2ccccc21`, with 0.516%.
For the compound `COc1cccc(N2CCN(CC(=O)Nc3ccnn3C3CCCC3)CC2)c1`, the activation was 0.356%.
Then `CCN(CC(=O)NCCCN1CCOCC1)S(=O)(=O)c1cc(Cl)ccc1Cl`, with -0.326%; and `CN1CCN(C2Cc3ccc(Cl)cc3Sc3ccc(F)cc32)CC1` (centres undefined), with -2.1%; and `Cc1noc(/C=C/c2ccco2)c1S(=O)(=O)N1CCC(C(=O)Nc2ccc(Cl)cn2)CC1`, with -0.421%.
For `NC(=O)COc1ccc(C23CC4CC(CC(C4)C2)C3)cc1`, the activation was -3.06%.
For the compound `CCCS(=O)(=O)N1CCN=C1SCc1cccc(F)c1`, the activation is 1.16%.
With `C[C@H]1COc2cc(N3CCSCC3)ccc2S(=O)(=O)N1`, the activation was 0.723%.
Take `Cc1cc2cc3c(N)[nH]nc3nc2cc1C`: the activation was -0.975%.
Then `COc1ccccc1N(C(=O)Cn1nnc2ccccc21)C(C(=O)NCc1ccco1)c1ccc(C)o1` (centres undefined), with -0.406%; and `OC(CNCc1ccc(Cl)c(Cl)c1)c1ccccc1` (centres undefined), with 0.815%.
As for `COc1ccc(C(=O)C2CCCN(C(=O)c3cc4nc(C)cc(C)n4n3)C2)cc1F` (centres undefined), the activation is -1.95%.
For the compound `CCCCN(C(=O)/C=C/c1ccco1)c1c(N)n(CC(C)C)c(=O)[nH]c1=O`, the activation is 5.81%.
With `COc1ccc(N(CC(=O)NC2CCCC2)C(=O)CS(=O)CC(=O)Nc2ccc3c(c2)OCO3)cc1` (centres undefined), the activation was -2.57%.
`CCCn1c(=O)c2[nH]c(C3CCCC3)nc2n(CCC)c1=O`: the activation was -0.643%.
Regarding `COc1ccc(N2CCN(C3CCCCC3NS(=O)(=O)c3ccccc3)CC2)cc1` (centres undefined), the activation is -5.42%.
As to `CC1=NN(C(C)C)C(=O)C1`, the activation was -0.959%.
On to `CCCc1nc(SCC(=O)Nc2ccc(S(=O)(=O)N(C)C)cc2)c2ccccc2n1`, for which the activation is -0.583%.
As for `O=C(Cc1nc2ccccc2[nH]c1=O)c1ccc(Cl)cc1`, the activation was 60.1% (active).
For the compound `O=C(C[n+]1ccc2c(c1)nnn2-c1ccccc1)c1ccc(Cl)cc1`, the activation is -1.14%.
Take `CCOC(=O)[C@]12CCCC=C1N(Cc1cccc3ccccc13)C(=O)[C@H](CC(=O)NCC13CC4CC(CC(C4)C1)C3)C2`: the activation is -1.16%.
For `Cc1nc2ccc(S(=O)(=O)NCC(=O)NCCN3CCCCC3C)cc2s1` (centres undefined), the activation is 0.794%.
In the case of `CC(C)(C)NC(=O)CN1CCC(NC(=O)C23CC4CC(CC(C4)C2)C3)CC1`, the activation was -0.682%.
For `CCCn1c(C(Cc2ccccc2)NC(=O)COC)nc2ccccc21` (centres undefined), the activation was 0.549%.
`O=C(O)C1C2C=CC(C2)C1C(=O)N1CCN(CCO)CC1` (centres undefined): the activation was -0.292%.
For `CC1CC(NC(=S)N(C)C)CC(C)(C)C1` (centres undefined), the activation is -1.93%.
On to `Cc1cccc(C(=O)O)c1[N+](=O)[O-]`, for which the activation is -0.181%.
In the case of `COc1ccc(N2CCN(C(=O)CCSCc3ccccc3F)CC2)cc1`, the activation is 1.14%.
In the case of `O=C1CCC(Cc2ccccc2)N1` (centres undefined), the activation is -3.46%.
As for `CCOC(=O)C1CCN(c2c(Nc3cc(C)cc(C)c3)c(=O)c2=O)CC1`, the activation was 3.74%.
Turning to `C=CCOC(=O)N1CCC2CC1c1cc(-c3ccc(OC)cc3)ccc12` (centres undefined), the activation was -0.638%.
Take `COc1ccc(-c2ccc3[nH]c4c(c3c2)CCN2C[C@H]3[C@H](C)ON(C)[C@H]3C[C@@H]42)cc1`: the activation is -3.69%.
For `Cc1c(NC(=O)CSCc2ccccc2)cccc1C(=O)O`, the activation is 3.04%.
For `O=C(CCS(=O)(=O)c1ccc2c(c1)NC(=O)CS2)NCc1ccccc1Cl`, the activation is -0.54%.
`CC(C)C[C@@H](N)c1nnc(SCC(=O)c2ccc(Cl)cc2)o1`: the activation is 0.422%.
Consider `CC(=O)CC[C@@H](C)O[C@@H]1OC(C)[C@H](O)CC1O` (some centres undefined), for which the activation was 0.121%.
Consider `CCO[C@H]1OC(C(=O)N2CCOCC2)=C[C@@H](c2ccc3c(c2)OCO3)[C@@H]1CCCO`, for which the activation is -0.126%.
Regarding `Cc1cc(NC(=O)c2cc(-c3cccs3)on2)nn1Cc1ccc(Cl)cc1`, the activation is 0.242%.
Regarding `O=c1[nH]c(CSc2ccccc2)nc2c1oc1ccccc12`, the activation is 0.844%.
Turning to `CCOC(=O)c1cn[nH]c1NC(=S)Nc1ccccc1`, the activation is -3.84%.
For `Cc1cnc(C(=O)N2CCCC(C(=O)c3ccc(C(F)(F)F)cc3)C2)cn1` (centres undefined), the activation is 0.823%.
With `CC(C)CN1C(=O)CN(S(C)(=O)=O)CC1(C)C(=O)NCc1ccccc1` (centres undefined), the activation was -0.324%.
As to `O=C1C[C@@H]2c3c(cccc3CN1Cc1ccccc1)C[C@@H](O)[C@H]2O`, the activation is 0.126%.
As for `C[n+]1ccc(/C=C/c2c[nH]c3ccccc23)cc1`, the activation is 91.4% (active).
In the case of `O=C(O)CN(Cc1ccco1)S(=O)(=O)c1ccccc1`, the activation was 0.214%.
Consider `CC1=C(C(=O)OC2CCCCC2)C(c2ccccc2F)NC(=O)N1` (centres undefined), for which the activation is -8.28%.
Next, `CC1CN(C(=S)Nc2cccc(F)c2)CC(C)O1` (centres undefined): 0.508%; `O=c1c(-c2ccc(Cl)cc2)[n+]([O-])c2ccccc2n1OCc1nc2ccccc2[nH]1`: -0.455%.
`CCCC1NC(=O)NC(C)=C1C(=O)OCC` (centres undefined): the activation was -3.34%.
`Cc1ccccc1-n1nnc2c(=O)oc3ccccc3c21`: the activation was -0.569%.
Next, `CSc1nsc(SC)c1NC(=O)OC1CCCCC1`: -1.77%.
Turning to `CCN(CC)S(=O)(=O)c1ccc(CNC(=O)CN2C(=O)NC3(CCc4ccccc43)C2=O)cc1` (centres undefined), the activation was -3.43%.
Take `Cc1ccc(OCCNC(=O)CN2C(=O)NC3(CCCC3)C2=O)cc1`: the activation was -0.135%.
As for `CCC[C@H]1CCCC/C=C\CCCC(=O)OCCN1C(=O)OC(C)(C)C`, the activation was -3.09%.
Turning to `Cc1cc([N+](=O)[O-])nn1CCCC(=O)Nc1cccnc1Cl`, the activation was -0.291%.
As for `O=C(NCc1cccnc1)c1cc(C2CCCCN2C(=O)CCc2ccccc2)on1` (centres undefined), the activation is -0.0033%.
For the compound `O=S(=O)(NCc1ccccc1Br)c1ccccc1Br`, the activation is 0.131%.
Take `CON(C)S(=O)(=O)c1ccc2c(c1)NC(=O)C1CCCN21` (centres undefined): the activation was -2.38%.
Then `Cc1ccc(CNC(=O)Cn2cnc3c(NCc4ccccc4)ncnc32)o1`, with -0.27%; and `C[C@]12C=CC(=O)C=C1CC[C@@H]1[C@@H]2C(=O)C[C@@]2(C)[C@H]1CC[C@]2(O)C(=O)CO`, with 0.342% and -0.368%.
With `CC(=O)Nc1ccc(C(=O)Nc2cc(S(=O)(=O)N3CCOCC3)ccc2N2CCOCC2)cc1`, the activation is -2.32%.
`CCOc1cc(S(=O)(=O)NC2CC(C)(C)NC(C)(C)C2)ccc1F`: the activation is 0.923%.
Then `COc1cccc2oc(CCc3ccccc3)cc(=O)c12`, with 2.76%; and `COc1ccccc1CNC(=O)C1CCCN(S(=O)(=O)c2cccc3cccnc23)C1` (centres undefined), with -1.32%.
Consider `CCCN(CC1CC1)C(=O)COC(=O)c1ccc(C)cc1O`, for which the activation was -0.72%.
On to `CCOc1ccc(Nc2nc(Cc3nnc(SCC(=O)c4ccc(C)cc4)o3)cs2)cc1`, for which the activation is -0.186%.
As to `O=C1/C(=C\c2cccnc2)CN(Cc2ccccc2)C/C1=C\c1cccnc1`, the activation was -0.836%.
For `Cc1ccc(CNC(=O)CSc2nnc3c(n2)[nH]c2ccc(F)cc23)cc1`, the activation was -0.754%.
On to `Cc1cccc(NC(=O)CSc2nc3c(c(=O)[nH]2)CCC3)c1C`, for which the activation is -0.45%.
Consider `OCC1(CO)CC2(C1)CC(CO)(CO)C2`, for which the activation was 0.276%.
Next, `Cc1cc(C)c2c(-n3cccc3)c(C(=O)NNS(=O)(=O)c3ccc(F)cc3)sc2n1`: 0.79%; `COC(=O)COc1cccc2c(=O)n(CC(=O)NCc3ccccc3)ccc12`: -3.22%; `CC1=C[C@H]2Cc3cc(C)cc(C)c3S(=O)(=O)[C@@H]2C=C1`: 0.251%.
On to `Cc1c(C(=O)NC(=S)NCc2cccnc2)oc2ccccc12`, for which the activation is -3.54%.
`COc1ccc(CCNC(=O)c2ccc(NC(=O)CC3SC(N4CCCCC4)=NC3=O)cc2)cc1OC` (centres undefined): the activation is 1.44%.
For the compound `CN1CCN(c2ccc3c(c2)OC[C@H](Cc2ccccc2)NS3(=O)=O)CC1`, the activation is 1.2%.
Consider `CCCCc1nc2cc(C(=O)NCCc3cnn(C)c3)ccc2o1`, for which the activation was -2.8%.
As for `CC1=C(C(=O)N2CCOCC2)CC(CC(=O)NCCN2CCOCC2)C(=O)N1CCC1=CCCCC1` (centres undefined), the activation was 2.16%.
Next, `Cc1cc(-c2csc(N)n2)c(C)n1-c1ccccc1`: -0.438%; `CC1(Oc2ccc(Cl)cc2)CCN(Cc2csc3ccccc23)C1` (centres undefined): 0.192%.
